From PubChem BioAssay (Tox21)
Records with an inconclusive call do not appear. Where a call stands in place of a potency, no number is given. A structure can be active in one record and inactive in another. The source made the active and inactive calls. Unless noted, calls come from the whole dose curve; as a rule, active = well fitted curve in the direction sought with a large enough effect in the repeat runs; inconclusive = weak or mixed curves; inactive = no such curve, though single readings can be large; an effect the other way counts as inactive or inconclusive.

Key:
[1] = qHTS assay to identify small molecule agonists of the estrogen receptor alpha (ER-alpha) signaling pathway in the presence of an antagonist - cell viability counter screen (AID 1259386);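 note: series mostly up to about 92 µM; cells exposed to compounds for 22 h at 37 °C before the viability read; nearly all actives have a fitted effect of over 30% in size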
Method in brief: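 VM7Luc4E2, stripped-serum pre-culture 5 d; 24hr plating; +ICI-182,780 10.0nM final; cpds 15 conc, 22hr, 37C/5% CO2; CellTiter-Fluor added at 21hr, fluorescence 1hr later.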

[2] = target: Progesterone receptor (Homo sapiens) (UniProt P06401); experiment: qHTS assay to identify small molecule agonists of the progesterone receptor (PR) signaling pathway (AID 1346784; calls by dose curve; note: nearly all actives have a fitted effect of over 30% in size)
Chain of Progesterone receptor (Homo sapiens) (P06401 whole entry, looked up): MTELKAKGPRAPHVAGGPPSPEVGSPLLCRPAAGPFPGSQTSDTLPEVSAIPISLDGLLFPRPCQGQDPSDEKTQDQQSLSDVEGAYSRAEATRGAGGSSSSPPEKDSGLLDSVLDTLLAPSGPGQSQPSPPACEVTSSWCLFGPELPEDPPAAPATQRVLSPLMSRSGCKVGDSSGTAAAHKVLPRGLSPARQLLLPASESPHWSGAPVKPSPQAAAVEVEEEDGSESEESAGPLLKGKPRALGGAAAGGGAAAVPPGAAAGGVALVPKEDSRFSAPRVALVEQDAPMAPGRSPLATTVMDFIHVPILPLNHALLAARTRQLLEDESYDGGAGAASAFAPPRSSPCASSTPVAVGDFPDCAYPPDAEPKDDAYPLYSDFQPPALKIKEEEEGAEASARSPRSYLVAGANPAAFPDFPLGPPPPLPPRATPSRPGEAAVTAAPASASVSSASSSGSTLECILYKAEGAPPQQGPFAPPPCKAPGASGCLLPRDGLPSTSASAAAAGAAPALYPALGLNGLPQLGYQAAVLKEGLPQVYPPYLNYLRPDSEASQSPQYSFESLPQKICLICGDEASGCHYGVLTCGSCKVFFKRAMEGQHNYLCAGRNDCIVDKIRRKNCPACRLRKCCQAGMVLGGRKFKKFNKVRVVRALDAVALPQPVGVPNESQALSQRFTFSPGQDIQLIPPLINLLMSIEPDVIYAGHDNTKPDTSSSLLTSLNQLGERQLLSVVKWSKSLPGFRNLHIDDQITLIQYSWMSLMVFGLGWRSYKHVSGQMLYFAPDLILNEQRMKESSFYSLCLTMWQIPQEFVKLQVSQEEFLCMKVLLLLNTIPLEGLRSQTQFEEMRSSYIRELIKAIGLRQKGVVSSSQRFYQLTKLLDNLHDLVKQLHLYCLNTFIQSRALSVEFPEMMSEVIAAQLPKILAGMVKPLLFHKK
Method in brief: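 Agonist mode, quantitative HTS format in a HEK 293T line expressing a UAS-controlled beta-lactamase reporter; 16 hr compound exposure at 37C in 2% charcoal-stripped FBS, then LiveBLAzer B/G FRET fluorescence.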

[3] = target: Progesterone receptor (Homo sapiens) (UniProt P06401); experiment: qHTS assay to identify small molecule antagonists of the progesterone receptor (PR) signaling pathway (AID 1346795; active = well fitted inhibition curve with a large enough effect in the signal ratio in the repeat runs, not every such curve was filed as active; the % refers to the signal ratio; note: potency is the fitted concentration of half-maximal effect)
Method in brief: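 HEK293T PR-UAS-bla reporter cells in charcoal-stripped serum (2%) received compound after a 6 hr settling period, followed by R5020 agonist at 1 nM final; 16 hr incubation preceded the FRET substrate step and fluorescence measurement.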

[4] = qHTS assay to identify small molecule antagonists of the progesterone receptor (PR) signaling pathway - cell viability counter screen (AID 1346798); note: nearly all actives have a fitted effect of over 50% in size; note: potency is the fitted concentration of half-maximal effect
Method in brief: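 Same-well multiplex: after 16 hr at 37C with compound and R5020 stimulation, HEK293T cells carrying a UAS-bla reporter received LiveBLAzer substrate (2 hr RT), then CellTiter-Glo (30 min RT) for luminescent viability.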

[5] = qHTS assay to identify small molecule agonists of the progesterone receptor (PR) signaling pathway - cell viability counter screen (AID 1346799; calls by dose curve; note: nearly all actives have a fitted effect of over 45% in size; note: potency is the fitted concentration of half-maximal effect)
Method in brief: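 Counter screen for cytotoxicity: compound-treated PR-UAS-bla HEK293T cells (16 hr, 37C, 5% CO2) were assayed with CellTiter-Glo, luminescence measured after 30 min at room temperature.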

[6] = qHTS assay to identify small molecule antagonists of the TGF-beta/Smad signaling pathway - cell viability counter screen (AID 1346824); note: nearly all actives have a fitted effect of over 50% in size
Method in brief: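 SBE-bla HEK 293T cells, incubated overnight, then compound plus 0.25 ng/mL TGF-beta1 (stock added) for 5 hr at 37 C. Viability was read in the same wells by CellTiter-Glo luminescence after 30 min at room temperature.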

[7] = qHTS assay to identify small molecule agonists of the TGF-beta/Smad signaling pathway (AID 1346859; active = well fitted activation curve with a large enough effect in the signal ratio in the repeat runs, not every such curve was filed as active; the % refers to the signal ratio; note: series mostly up to about 77 µM)
Method in brief: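 Smad-responsive beta-lactamase reporter cells (HEK 293T) received compounds from DMSO stocks after overnight attachment, were incubated 5 hr, then treated 2 hr with FRET substrate before dual-emission fluorescence measurement (405 nm excitation).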

[8] = target: Thyrotropin-releasing hormone receptor (Homo sapiens) (UniProt P34981); experiment: qHTS assay to identify small molecule antagonists of the thyrotropin-releasing hormone receptor (TRHR) signaling pathway (AID 1346877; active = well fitted inhibition curve with a large enough effect in the repeat runs, not every such curve was filed as active; note: series mostly up to about 51 µM)
Chain of Thyrotropin-releasing hormone receptor (Homo sapiens) (P34981 whole entry, looked up): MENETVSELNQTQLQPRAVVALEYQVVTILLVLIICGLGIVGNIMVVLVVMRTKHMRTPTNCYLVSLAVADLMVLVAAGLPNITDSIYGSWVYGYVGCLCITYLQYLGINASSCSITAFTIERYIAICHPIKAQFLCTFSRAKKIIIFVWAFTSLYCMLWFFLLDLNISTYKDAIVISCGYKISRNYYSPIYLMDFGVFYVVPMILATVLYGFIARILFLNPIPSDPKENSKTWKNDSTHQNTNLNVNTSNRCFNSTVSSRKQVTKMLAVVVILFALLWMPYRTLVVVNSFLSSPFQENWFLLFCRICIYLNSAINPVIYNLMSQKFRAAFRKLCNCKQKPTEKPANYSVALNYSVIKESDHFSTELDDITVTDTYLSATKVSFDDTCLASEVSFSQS
Method in brief: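 Intracellular calcium fluorescence, read kinetically every second over 3 min, reports TRH-evoked signalling in HEK293 cells carrying TRHR. Test compounds were added 5 min ahead of a 1 nM TRH challenge.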

[9] = target: Thyrotropin-releasing hormone receptor (Homo sapiens) (UniProt P34981); experiment: qHTS assay to identify small molecule agonists of the thyrotropin-releasing hormone receptor (TRHR) signaling pathway (AID 1346891; calls by dose curve;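 note: HEK293 cells expressing TRHR with calcium dye readout; series mostly up to about 58 µM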)
Method in brief: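 Agonist-mode calcium mobilisation screen: TRHR-transfected HEK293 cells cultured overnight (18 h), dye-loaded for 2 h at 37 °C, exposed to compounds, and monitored by fluorescence for 3 min.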

[10] = qHTS assay to identify small molecule agonists of the TGF-beta/Smad signaling pathway - cell viability counter screen (AID 1346829); note: nearly all actives have a fitted effect of over 45% in size; note: potency is the fitted concentration of half-maximal effect
Method in brief: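 Same-well cytotoxicity: CellTiter-Glo added after the 2 hr room-temperature beta-lactamase substrate step, luminescence measured 30 min later; cells had 5 hr of compound at 37 C.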

Row | Compound | Potency [1] | Potency [2] | Potency [3] | Potency [4] | Potency [5] | Potency [6] | outcome [7] | Potency [8] | outcome [9] | Potency [10]
1 | COP(=O)(OC)OC(Br)C(Cl)(Cl)Br (stereo unspecified) | inactive | inactive | inactive | inactive | inactive | inactive | inactive | inactive | inactive | –
2 | O=C1NC(=O)C(=O)C(=O)N1 | inactive | inactive | inactive | inactive | inactive | inactive | inactive | – | – | –
3 | C#CC(O)(C=CCl)CC (stereo unspecified) | inactive | inactive | inactive | inactive | inactive | inactive | inactive | – | – | inactive
4 | C=CC(=O)NC(C)(C)CC(C)=O | inactive | inactive | inactive | inactive | inactive | inactive | inactive | inactive | inactive | inactive
5 | C=C(Cl)Cl | inactive | inactive | inactive | inactive | inactive | inactive | inactive | – | – | inactive
6 | CC(C)(C)NCC(O)c1ccccc1Cl (stereo unspecified) | inactive | inactive | inactive | inactive | inactive | inactive | inactive | inactive | inactive | –
7 | Cc1ccccc1 | inactive | inactive | inactive | inactive | inactive | inactive | inactive | inactive | inactive | inactive
8 | CCOP(=S)(OCC)Oc1ccc(S(C)=O)cc1 (stereo unspecified) | inactive | inactive | inactive | inactive | inactive | inactive | inactive | inactive | inactive | inactive
9 | CC(Cl)C(=O)O (stereo unspecified) | inactive | inactive | inactive | inactive | inactive | inactive | inactive | inactive | inactive | inactive
10 | O=C(O)c1cc(I)cc(I)c1I | inactive | inactive | inactive | inactive | inactive | inactive | inactive | inactive | inactive | inactive
11 | CCC(C)(C)O | inactive | inactive | inactive | inactive | inactive | inactive | inactive | inactive | inactive | inactive
12 | O=C(O)C(O)C(O)C(=O)O (stereo unspecified) | inactive | inactive | inactive | inactive | inactive | inactive | inactive | inactive | inactive | inactive
13 | CC(C)CCON=O | inactive | inactive | inactive | inactive | inactive | inactive | inactive | inactive | inactive | inactive
14 | CCC1CCC(=O)O1 (stereo unspecified) | inactive | inactive | inactive | inactive | inactive | inactive | inactive | inactive | inactive | inactive
15 | C=C(C)C(=O)OCCCCOC(=O)C(=C)C | inactive | inactive | inactive | inactive | inactive | inactive | inactive | inactive | inactive | inactive
16 | CCOP(=O)(SC(C)CC)N1CCSC1=O (stereo unspecified) | inactive | inactive | inactive | inactive | inactive | inactive | inactive | inactive | inactive | inactive
17 | CN1C(=O)CN=C(c2ccccc2)c2cc([N+](=O)[O-])ccc21 | inactive | inactive | inactive | inactive | inactive | inactive | inactive | inactive | inactive | –
18 | CCSCc1ccccc1OC(=O)NC | inactive | inactive | inactive | inactive | inactive | inactive | inactive | inactive | inactive | inactive
19 | O=C(CCl)CCl | inactive | inactive | inactive | inactive | inactive | inactive | inactive | inactive | inactive | –
20 | C1CS1 | inactive | inactive | inactive | inactive | inactive | inactive | inactive | inactive | inactive | inactive
21 | C=CC(C)(CCC=C(C)C)OC(=O)c1ccccc1N (stereo unspecified) | inactive | inactive | inactive | inactive | inactive | inactive | inactive | inactive | inactive | inactive
22 | CCCCOC(=O)CCC(=O)OCCCC | inactive | inactive | inactive | inactive | inactive | inactive | inactive | inactive | inactive | inactive
23 | C[C@H]1O[C@H](OC2[C@@H](O)[C@@H](O)C(O)[C@H](O)[C@H]2O)[C@@H](N)C[C@@H]1N=C(N)C(=O)O (stereo partly specified) | inactive | inactive | inactive | inactive | inactive | inactive | inactive | inactive | inactive | inactive
24 | CCCCC(CC)CO[N+](=O)[O-] (stereo unspecified) | inactive | inactive | inactive | inactive | inactive | inactive | inactive | inactive | inactive | inactive
25 | O=P(OCC(Br)CBr)(OCC(Br)CBr)OCC(Br)CBr (stereo unspecified) | inactive | inactive | 5.8 µM (active) | inactive | inactive | inactive | inactive | inactive | inactive | –
26 | CCC(C)Cl (stereo unspecified) | inactive | inactive | inactive | inactive | inactive | inactive | inactive | inactive | inactive | inactive

Row | Compound | Potency [1] | Potency [2] | Potency [3] | Potency [4] | Potency [5] | Potency [6] | outcome [7] | Potency [8] | outcome [9] | Potency [10]
27 | CCCC(C)(COC(N)=O)COC(=O)NC(C)C (stereo unspecified) | inactive | inactive | inactive | inactive | inactive | inactive | inactive | inactive | inactive | inactive
28 | CCCC[N+](CCCC)(CCCC)CCCC | inactive | inactive | inactive | inactive | inactive | inactive | inactive | inactive | inactive | inactive
29 | CCCCC#N | inactive | inactive | inactive | inactive | inactive | inactive | inactive | inactive | inactive | inactive
30 | COC1CC(=C(c2cccs2)c2cccs2)C[N+](C)(C)C1 (stereo unspecified) | inactive | inactive | inactive | inactive | inactive | inactive | inactive | inactive | inactive | inactive
31 | Nc1cc(Cl)cc(C(=O)O)c1Cl | inactive | inactive | inactive | inactive | inactive | inactive | inactive | inactive | inactive | inactive
32 | CCc1cnc(C2=NC(C)(C(C)C)C(=O)N2)c(C(=O)O)c1 (stereo unspecified) | inactive | inactive | inactive | inactive | inactive | inactive | inactive | inactive | inactive | inactive
33 | C=CCc1ccccc1O | inactive | inactive | inactive | inactive | inactive | inactive | inactive | inactive | inactive | inactive
34 | CCOC(=O)C1OC1(C)c1ccccc1 (stereo unspecified) | inactive | inactive | inactive | inactive | inactive | inactive | inactive | inactive | inactive | inactive
35 | Clc1ccc(Cl)c(Cl)c1 | inactive | inactive | inactive | inactive | inactive | inactive | inactive | inactive | inactive | –
36 | OCC1CO1 (stereo unspecified) | inactive | inactive | inactive | inactive | inactive | inactive | inactive | – | – | inactive
37 | CN(C)C(=O)Nc1cccc(OC(=O)NC(C)(C)C)c1 | inactive | inactive | inactive | inactive | inactive | inactive | inactive | inactive | inactive | inactive
38 | CC(Oc1cccc(Cl)c1)C(=O)O (stereo unspecified) | inactive | inactive | inactive | inactive | inactive | inactive | inactive | inactive | inactive | inactive
39 | O=C(Cc1ccccc1)OCCc1ccccc1 | inactive | inactive | inactive | inactive | inactive | inactive | inactive | inactive | inactive | inactive
40 | C1CCNCC1 | inactive | inactive | – | inactive | inactive | inactive | inactive | – | – | –
41 | CCCCCCCCCCCCN(C)C | inactive | inactive | – | inactive | inactive | inactive | inactive | inactive | inactive | inactive
42 | Clc1ccccc1 | inactive | inactive | – | inactive | inactive | inactive | inactive | inactive | inactive | inactive
43 | C[C@H](N)[C@H](O)c1ccc(O)c(O)c1 | inactive | inactive | – | inactive | inactive | – | inactive | inactive | inactive | –
44 | SCc1ccccc1 | inactive | inactive | – | inactive | inactive | inactive | inactive | inactive | inactive | inactive
45 | COc1ccccc1N1CCNCC1 | inactive | inactive | – | inactive | inactive | inactive | inactive | inactive | inactive | inactive
46 | CN[C@@H](C)[C@H](O)c1ccccc1 | inactive | inactive | – | inactive | inactive | inactive | inactive | inactive | inactive | inactive
47 | CCC[N+](CCC)(CCC)CCC | inactive | inactive | – | inactive | inactive | inactive | inactive | inactive | inactive | –
48 | O=C(O)C(F)(F)C(F)(F)C(F)(F)C(F)(F)C(F)(F)C(F)(F)C(F)(F)C(F)(F)F | inactive | inactive | – | inactive | – | inactive | inactive | inactive | inactive | inactive
49 | CC(C)(C)CC(C)(C)c1ccc(O)cc1 | inactive | inactive | – | 54.5 µM (active) | 48.6 µM (active) | – | inactive | inactive | inactive | 43.6 µM (active) and inactive
50 | CC(C)(C)OOC(C)(C)CCC(C)(C)OOC(C)(C)C | inactive | inactive | – | inactive | inactive | inactive | inactive | inactive | inactive | inactive
51 | OC[P+](CO)(CO)CO | inactive | inactive | – | inactive | inactive | inactive | inactive | inactive | inactive | –
52 | O=S(=O)(Cl)Cl | inactive | inactive | – | inactive | inactive | – | inactive | inactive | inactive | –
